Source: PubChem BioAssay
An excerpt weighted towards active compounds, which were near 27% of everything screened.
CYP2C9 inh: blockers of cytochrome P450 2C9 activity – biochemical, luminescence, ADME assay, primary screen | CYP2C9 Supersomes, luciferin-H conversion | 96,000 compounds, 20% hits | inhibition, % at 5 µM;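 active = blocking of liver enzyme CYP2C9 beyond about 50% at 5 µM, limit read from the data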
CYP2C9 activ: human CYP2C9 activators, primary screen, biochemical, luminescence | recombinant CYP2C9, luciferin-H conversion; stronger effect = higher value; factor 1 = untreated enzyme, 0 = blocked | AID 1024, 2008 | 96,000 compounds, 1.4% hits | Cytochrome P450 2C9 (Homo sapiens), P11712 | activation factor at 5 µM;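 active = activation factor of 2 or more for CYP2C9 at a 5 µM dose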;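 also: 0 = sulfaphenazole-blocked wells and 1 = vehicle-only wells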
sEH inh: soluble epoxide hydrolase inhibitors, primary screen, biochemical, human sEH | Bifunctional epoxide hydrolase 2 (Homo sapiens), P34913 | recombinant human sEH enzymatic activity assay | inhibition, % at 2 µM | 91,000 compounds, 0.34% hits | AID 707, 2007; in the data active = inhibition above about 80%
CYP2C19 act: human CYP2C19 activators, primary screen, biochemical, luminescence | 96,000 tested, under 10 active | recombinant CYP2C19, luciferin-H EGE luminescence; stronger effect = higher value; 0 = fully inhibited enzyme, 1 = untreated enzyme | activation factor at 5 µM | Cytochrome P450 2C19 (Homo sapiens), P33261;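 active = activation factor of at least 2 at 5 µM in the primary screen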;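 also: 0 = wells with 2.5 mM tranylcypromine and 1 = vehicle-only wells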
Target sequence (P33261 whole entry, looked up): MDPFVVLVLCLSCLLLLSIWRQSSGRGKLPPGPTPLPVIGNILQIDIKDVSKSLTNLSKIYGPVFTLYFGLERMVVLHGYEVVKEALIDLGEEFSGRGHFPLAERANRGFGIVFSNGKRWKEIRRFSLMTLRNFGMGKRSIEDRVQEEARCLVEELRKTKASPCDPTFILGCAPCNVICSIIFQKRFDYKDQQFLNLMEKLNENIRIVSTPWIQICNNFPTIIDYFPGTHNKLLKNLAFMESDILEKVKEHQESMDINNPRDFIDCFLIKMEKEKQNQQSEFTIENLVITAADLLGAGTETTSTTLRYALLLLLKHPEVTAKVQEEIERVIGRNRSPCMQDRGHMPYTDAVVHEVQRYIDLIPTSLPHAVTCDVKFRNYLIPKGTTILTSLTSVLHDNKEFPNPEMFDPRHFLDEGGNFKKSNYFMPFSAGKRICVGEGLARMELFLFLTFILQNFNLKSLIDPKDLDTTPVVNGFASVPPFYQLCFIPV
CYP2C19 inh: blockers of cytochrome P450 2C19 activity – biochemical, luminescence, ADME assay, primary screen; CYP2C19 Supersomes, luciferin-H EGE luminescence, 30 min; inhibition, % at 5 µM; 96,000 compounds, 21% hits;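 active = CYP2C19 inhibition above a set limit at 5 µM in the primary screen, cut at about 50% in these data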;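 also: plate controls were negative control wells for no effect and 2.5 mM tranylcypromine positive control for full effect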
sEH activator: soluble epoxide hydrolase activators, primary screen, biochemical, human sEH | AID 717, 2007 | purified human sEH enzymatic activity, activator screen | activation, % at 2 µM | 91,000 compounds, 0.04% hits; in the data active = activation above about 37%
* hit, by the source's call; nt = no result given.

SMILES	CYP2C9 inh	CYP2C9 activ	sEH inh	CYP2C19 act	CYP2C19 inh	sEH activator
Cc1ccc(NS(=O)(=O)c2ccc(NC(=O)C3CCCO3)cc2)cc1 (stereo unspecified)	85*	0.1	4	0.1	91*	-2
O=C(Nc1ccccc1C(=O)N1CCCC1)c1cccc(S(=O)(=O)N2CCCCCC2)c1	80*	0.2	nt	0.5	54*	nt
O=C1c2ccccc2C(=O)N1c1ccc(Cl)cn1	8	0.9	1	0.9	8	-2
N#Cc1ccc(-c2ccc(Cl)cc2)nc1SCC(=O)c1cccc(Cl)c1	12	0.9	-6	1	3	5
CSc1ccc(S(=O)(=O)NC2CCCCCC2)cc1	23	0.8	12	0.1	95*	-12
CC(=O)N(C)C1(c2nnnn2CCOC(=O)Nc2cccc3ccccc23)CCCC1	0	1	-6	0.8	18	0
CCc1ccc(C(=O)N2CCC(c3nc4ccccc4s3)CC2)cc1	76*	0.2	5	0.6	39	-2
CCN(CC)c1ccc(NC(=O)C2CCCN(S(=O)(=O)c3cnc[nH]3)C2)c(C)c1 (stereo unspecified)	22	0.8	nt	1	4	nt
O=C(CN1/C(=C(/O)c2ccccc2)C(=O)c2ccccc2S1(=O)=O)c1ccccc1	48	0.5	2	0.9	11	-8
CCn1c(SCC(=O)NC2CCCC2)nnc1-c1c[nH]c2ccccc12	78*	0.2	nt	0.6	42	nt
COc1ccc(OCCn2cncn2)cc1	-13	1.1	0	1	-2	2
Cc1sc2nc(C)n(/N=C/c3ccccc3O)c(=O)c2c1C	-10	1.1	2	0.1	86*	0
CCOCCCNC(=O)c1ccc(NC(C)=O)cc1	-3	1	-1	1.1	-8	4
COc1ccc(NS(=O)(=O)c2ccc(Br)s2)cc1OC	87*	0.1	5	0	99*	-2
COc1ccc(CCNC(=O)CSc2ccc(-c3ccccc3)nn2)cc1OC	25	0.8	-7	0.3	71*	12
O=C(Cn1c(=O)oc2cc(S(=O)(=O)N3CCc4ccccc43)ccc21)N1CCCCC1	30	0.7	0	0.9	15	2
Cc1ccc(C(C)C)c(OCC(=O)OCc2c(C)noc2C)c1	38	0.6	14	0.9	9	-12
COc1cccc(-c2cc(C(=O)NCCc3ccccc3)no2)c1	20	0.8	-2	0.9	12	4
Cc1cc(C)c(S(=O)(=O)c2ccccc2C)c(Oc2ccccc2)n1	56*	0.4	6	0.3	69*	-4
Cc1ccc(C(Sc2ccccc2)C(Cn2cncn2)C(=O)c2ccccc2)cc1 (stereo unspecified)	63*	0.4	5	0.1	92*	-4
CNc1cc(CSC)nc(SCc2ccc(Cl)cc2Cl)n1	-1	1	0	1.1	-6	-2
COc1ccc(OC)c(/C=C/C(=O)c2ccc(Cl)cc2)c1	21	0.8	-4	0.9	9	6
Cc1ccc(NC(=O)c2c(C(F)(F)F)nn(C)c2SCc2cccc(C(F)(F)F)c2)cc1C	92*	0.1	nt	0.5	46	nt
CCN(CC)c1ccc(C2C(C(=O)OCCOC)=C(C)NC3=C2C(=O)CCC3)cc1 (stereo unspecified)	37	0.6	-9	0.6	45	6
CCCc1nnc(NC(=O)CNc2ccc(F)cc2)s1	-13	1.1	-1	0.7	30	1
SMILES	CYP2C9 inh	CYP2C9 activ	sEH inh	CYP2C19 act	CYP2C19 inh	sEH activator
CCN(CC)C(=O)c1cc(-c2ccc(Br)cc2)on1	4	1	-5	1	4	6
COCc1nnc(SCC(=O)Nc2cccc(Cl)c2C)n1-c1ccccc1	18	0.8	-8	0.2	84*	8
COc1cccc(C(=O)NCc2ccc(-c3nc4ccccc4s3)cc2)c1	82*	0.2	5	0.6	39	-3
CCC(C)c1ccc(OCCCCN2CCOCC2)cc1 (stereo unspecified)	-2	1	-8	0.4	57*	8
COCCN(Cc1cc2cc3c(cc2[nH]c1=O)OCO3)C(=O)c1cccs1	5	0.9	0	0.7	34	0
CC(=O)c1c(C)[nH]c(C(=O)Nc2ccc(C)cn2)c1C	9	0.9	0	0.7	33	1
COc1cc(/C=N/NC(=O)CSCc2ccc([N+](=O)[O-])cc2)cc(OC)c1OC	57*	0.4	-2	0.6	45	-1
Cc1noc(/C=C/N(C)C)c1S(=O)(=O)N1CCc2ccccc21	48	0.5	-5	0.3	67*	4
CCOc1cc(Br)c(C(=O)O)cc1OC	-6	1.1	3	1.1	-14	-1
CCN(CC)C(=O)CN1C(=O)COCC1=O	20	0.8	-1	0.9	8	0
CCn1c(Cc2cccc3ccccc23)nnc1SCC(=O)Nc1nccs1	nt	nt	6	nt	nt	-6
CCOc1ccc(S(=O)(=O)N(C)c2ccc(OCC(=O)Nc3ccc4[nH]c(=O)[nH]c4c3)cc2)cc1	78*	0.2	nt	0.6	38	nt
CCCNC(=O)C1=C(C)C(=O)OC12CCC(C)CC2 (stereo unspecified)	15	0.9	6	0.5	52*	-6
CCOC(=O)N1CCN(CC(O)c2ccc3cc[nH]c3c2)CC1 (stereo unspecified)	4	1	nt	0	96*	nt
COC1(OC)C(/C=C/c2ccc(C)cc2)C(C#N)(C#N)C1(OC)OC (stereo unspecified)	nt	nt	10	nt	nt	-9
C=CCNC(=O)c1c(-c2c(F)cccc2Cl)noc1C	2	1	0	1	4	-2
CCOC(=O)CC(NC(=O)c1ccc(C)cc1)c1ccc(C)cc1 (stereo unspecified)	16	0.8	-4	0.8	20	8
O=c1cc(-c2ccccc2)nc(N2CCN(Cc3ccc4c(c3)OCO4)CC2)[nH]1	48	0.5	5	0.6	38	-4
O=S(=O)(c1ccc(S(=O)(=O)N(Cc2cccs2)CC2CCCO2)cc1)N1CCCCC1 (stereo unspecified)	83*	0.2	-2	0.3	73*	1
O=C(CSc1nnc(-c2cnccn2)n1Cc1ccco1)c1ccccc1	38	0.6	-2	0.7	35	1
Cc1ccc(-c2cc(C(F)(F)F)n3ncc(C(=O)N4CCCc5ccccc54)c3n2)cc1	nt	nt	-5	nt	nt	5
O=C(O)CC1C(=O)NCCN1CCCc1ccccc1 (stereo unspecified)	-6	1.1	-6	1	-1	7
Cc1nn(C)c(C)c1/C=N/O	-21	1.2	6	1.1	-14	-7
C=CCn1c(COc2ccc3c(c2)CCCC3)nnc1SCC(=O)Nc1cccc(SC)c1	51*	0.5	-5	0.7	29	8
